# Test results reported in PubChem BioAssay (NCATS).
# Inconclusive results are not listed. A call without a number means that no potency is given here. Unmarked numbers belong to inactive results. Active and inactive are the calls of the source. Calls come from the whole dose curve; as a rule, active = well fitted curve in the direction sought with a large enough effect; inconclusive = small, poorly fitted or top-dose-only effect, or another doubt; inactive = no such curve, though single readings can be large; an effect the other way counts as inactive or inconclusive. Where a SMILES comes first, the peptide text is derived from it. [ ]: non-standard residue; d: D form. 2Abz = Nc1ccccc1C(=O)O
# Columns and labels:
# [1] = Primary qHTS for inhibitors of nuclear receptor binding SET domain protein 2 (NSD2) in an isogenic RCH-ACV NSD2 p.E1099K mutant (9B) (AID 1645876)
# [2] = Primary qHTS for inhibitors of nuclear receptor binding SET domain protein 2 (NSD2) in an RCH-ACV wild type WT cells (2C) (AID 1645877); note: potency is the fitted concentration of half-maximal effect
# Note: nearly all actives have a fitted effect of over 70% in size.
structure (smiles),measurement,setting,value
CC1=C2C(=O)O[C@@H](c3ccoc3)[C@]2(C)CCC1,Potency,[1],inactive
same,Potency,[2],inactive
CC(/C=C/C1(O)C(C)CC(O)CC1(C)C)OC1OC(CO)C(O)C(O)C1O (configuration not stated),Potency,[1],inactive
same,Potency,[2],inactive
O=C1NCc2nc3ccccc3c(=O)n2C1Cc1c[nH]c2ccccc12 (configuration not stated),Potency,[1],inactive
same,Potency,[2],inactive
CC(C)C1=CC2=CCC3[C@](C)(CCC[C@@]3(C)C(=O)O)C2CC1O (some centres not stated),Potency,[1],inactive
same,Potency,[2],inactive
COc1cc2c(cc1O)C1(OC)Cc3ccc4c(c3C1N(C)CC2)OCO4 (configuration not stated),Potency,[1],inactive
same,Potency,[2],inactive
CC1CCC2C(C)(C)C(O)CCC2(C)C12Cc1c(O)cc3c(c1O2)C(N)=NC3 (configuration not stated),Potency,[1],inactive
same,Potency,[2],inactive
COc1cc(O[C@@H]2O[C@H](CO)[C@@H](O)[C@H](O)[C@H]2O)c(CCC(=O)OC[C@H]2O[C@@H](Oc3cc(OC)c(C4OC(=O)C(C)(O)C4O)cc3CCC(=O)O)[C@H](O)[C@@H](O)[C@@H]2O)cc1C1OC(=O)C(C)(O)C1O (some centres not stated),"activity change, negative = viability loss",[1],-2.96% [at 9.23 µM]
same,"activity change, negative = cell killing",[2],-6.02% [at 9.23 µM]
Cc1ncc([N+](=O)[O-])n1CC(O)CN1CCOCC1 (configuration not stated),Potency,[1],inactive
same,Potency,[2],inactive
CC(=O)c1c(O)cc2c(c1C)C(=O)CC(O)C2 (configuration not stated),Potency,[1],inactive
same,Potency,[2],inactive
CC(=O)O[C@H]1[C@H](C)[C@@H](O)[C@H]2[C@@H]1C=C(C(=O)O)[C@H]1C[C@@H]3[C@H]([C@H]21)[C@H]1C(=O)O[C@@H]2CC[C@@]3(C)O[C@]1(O)[C@@H]2C,Potency,[1],inactive
same,Potency,[2],inactive
C=C1C(OC(C)=O)C(=O)C2C(C)(C)C(OC(C)=O)CCC2(C)C1CC(OC(C)=O)/C(C)=C/COC(C)=O (configuration not stated),Potency,[1],inactive
same,Potency,[2],inactive
CC1NC(=O)CNC(=O)C(C(C)C)NC(=O)C2CCCN2C(=O)C(C(C)C)NC(=O)C(Cc2c[nH]c3ccccc23)NC1=O (configuration not stated) (cyclo(GAWVPV); configuration not given here),Potency,[1],inactive
same,Potency,[2],inactive
C[C@@]12C[C@]3(O)O[C@H](O1)[C@]1(COC(=O)c4ccccc4)[C@H]3C[C@@]12O[C@@H]1O[C@H](COC(=O)c2ccccc2)[C@@H](O)[C@H](O)[C@H]1O,Potency,[1],inactive
same,Potency,[2],inactive
CC(=O)OC(CSC1CCC(=O)OC(C)CCC(=O)C1)C(=O)O (configuration not stated),Potency,[1],inactive
same,Potency,[2],inactive
COc1ccc(C2=CC(=O)OC2Cc2ccc(O)cc2)c(O)c1 (configuration not stated),Potency,[1],inactive
same,Potency,[2],inactive
COc1ccccc1-n1c(SCC(=O)Nc2nc3ccc(C)cc3s2)nc2c(c1=O)SCC2,Potency,[1],inactive
same,Potency,[2],inactive
CCC(C)C1NC(=O)C2CCCN2C(=O)C(C(C)C)NC(=O)c2ccccc2NC(=O)C(Cc2ccc(O)cc2)NC(=O)C(C)NC(=O)C(C(C)O)NC1=O (configuration not stated) (cyclo([2Abz]VPITAY); configuration not given here),Potency,[1],inactive
same,Potency,[2],inactive
O=C(/C=C/c1ccccc1)OCC1=CC[C@@H]2C(C(=O)O)=CO[C@@H](O[C@@H]3O[C@H](CO)[C@@H](O)[C@H](O)[C@H]3O)[C@H]12,Potency,[1],inactive
same,Potency,[2],inactive
CC1(C)CC[C@]2(C(=O)O)CC[C@]3(C)C(=CCC4[C@@]5(C)C[C@@H](O)[C@H](O)C(C)(C)C5CC[C@]43C)[C@@H]2[C@@H]1O (some centres not stated),Potency,[1],inactive
same,Potency,[2],inactive
O=C1NC(Cc2ccc(O)cc2)C(=O)N2CCCC12 (configuration not stated),Potency,[1],inactive
same,Potency,[2],inactive
O=C(/C=C/c1ccc(O)cc1)OCC1=CC2OC(=O)C3=CO[C@@H](O[C@@H]4O[C@H](CO)[C@@H](O)[C@H](O)[C@H]4O)[C@H]1[C@@H]32 (some centres not stated),Potency,[1],inactive
same,Potency,[2],inactive
COC(=O)C1=CO[C@@H](O[C@@H]2O[C@H](CO)[C@@H](O)[C@H](O)[C@H]2O)[C@@H]2[C@@H](C(=O)OC)[C@@H](O)C(O)[C@H]12 (some centres not stated),Potency,[1],inactive
same,Potency,[2],inactive
COc1cc(COC2OC(CO)C(O)C(O)C2O)cc(OC)c1O (configuration not stated),Potency,[1],inactive
same,Potency,[2],inactive
COC(=O)C1=CO[C@@H](O[C@@H]2O[C@H](CO[C@@H]3O[C@H](COC(=O)/C=C/c4ccc(O)cc4)[C@@H](O)[C@H](O)[C@H]3O)[C@@H](O)[C@H](O)[C@H]2O)[C@@H]2C(CO)=CC[C@H]12,Potency,[1],inactive
same,Potency,[2],inactive
CCCCS(=O)(=O)Nc1ncnc(OCCOc2ncc(Br)cn2)c1-c1ccc(Br)cc1,Potency,[1],inactive
same,Potency,[2],inactive
O=C(O[C@H]1[C@@H]2C=CO[C@@H](O[C@@H]3O[C@H](CO)[C@@H](O)[C@H](O)[C@H]3O)[C@@H]2[C@@]2(CO)O[C@@H]12)c1ccc(O)cc1,Potency,[1],inactive
same,Potency,[2],inactive
C[C@@H]1O[C@@H](O[C@H]2[C@H](O[C@H]3[C@H](O[C@H]4CC[C@@]5(C)C(CC[C@]6(C)C5CC=C5[C@@H]7CC(C)(C(=O)O)C[C@@H](O)[C@]7(C)CC[C@]56C)[C@@]4(C)CO)O[C@H](C(=O)O)[C@@H](O)[C@@H]3O)O[C@H](CO)[C@H](O)[C@@H]2O)[C@H](O)[C@H](O)[C@H]1O (some centres not stated),"activity change, negative = viability loss",[1],-4.48% [at 9.23 µM]
same,"activity change, negative = cell killing",[2],-5.72% [at 9.23 µM]
C[C@@H]1CCN(C(=O)CC#N)C[C@@H]1N(C)c1ncnc2[nH]ccc12,Potency,[1],inactive
same,Potency,[2],23.5 µM (active)
COc1ccc([C@H]2Cc3cccc(O)c3C(=O)O2)cc1,Potency,[1],inactive
same,Potency,[2],inactive
C[C@@H]1O[C@@H](O[C@@H]2[C@@H](O)[C@@H](O)[C@H](O[C@@H]3[C@@H](O)[C@@H](O[C@]4(CO)O[C@H](CO)[C@@H](O)[C@@H]4OC(=O)/C=C/c4ccc(O)cc4)O[C@H](CO)[C@H]3OC(=O)/C=C/c3ccc(O)cc3)O[C@H]2C)[C@H](O)[C@H](O)[C@H]1O,outcome,[1],inactive [at 9.23 µM]
same,"activity change, negative = cell killing",[2],1.92% [at 9.23 µM]
C=C1C[C@]23C[C@H]1CC[C@H]2[C@@]12C=C[C@H](O)[C@@](C)(C(=O)O1)[C@H]2[C@@H]3C(=O)O,Potency,[1],inactive
same,Potency,[2],inactive
C=CC1(C)C=C2C(O)CC3C(C)(C(=O)O)CCCC3(C)C2CC1 (configuration not stated),Potency,[1],inactive
same,Potency,[2],inactive
CO[C@@]12CC3[C@@H]([C@@H](O)[C@@H](OC(C)=O)C4[C@](C)(COC(C)=O)CCC[C@]34C)[C@@H](C)C1=CC(=O)O2 (some centres not stated),Potency,[1],inactive
same,Potency,[2],inactive
C[C@]12CCC(=O)C=C1[C@@H](O)C[C@@H]1[C@@H]2[C@@H](O)C[C@@]2(C)[C@H]1CC[C@]2(O)C(=O)CO,Potency,[1],inactive
same,Potency,[2],inactive
COc1ccc2c(c1)O[C@H](O[C@@H]1O[C@H](CO)[C@@H](O)[C@H](O)[C@H]1O)C(=O)N2,Potency,[1],inactive
same,Potency,[2],inactive
COC1=CC(=O)O[C@@H](CCc2ccccc2)[C@@H]1O,Potency,[1],inactive
same,Potency,[2],inactive
C[C@@H]1O[C@@H](O[C@H]2[C@H](O[C@H]3[C@H](O[C@H]4CC[C@@]5(C=O)C(CC[C@]6(C)C5CC=C5C7CC(C)(C)C[C@@H](O)[C@]7(C)CC[C@]56C)C4(C)C)O[C@H](C(=O)O)[C@@H](O)[C@@H]3O)OC[C@@H](O)[C@@H]2O)[C@H](O)[C@H](O)[C@H]1O (some centres not stated),"activity change, negative = viability loss",[1],-2.85% [at 9.23 µM]
same,"activity change, negative = cell killing",[2],-3.05% [at 9.23 µM]
COc1cc(C/C(=C/NC(C)=O)N(CC(=O)Cc2ccccc2)C(C)=O)cc2c1OCO2,Potency,[1],inactive
same,Potency,[2],inactive
O=C(/C=C/c1ccc(O)c(O)c1)OCc1ccccc1O[C@@H]1O[C@H](CO)[C@@H](O)[C@H](O)[C@H]1O,Potency,[1],inactive
same,Potency,[2],inactive
C[C@@H]1O[C@@H](O[C@H]2[C@H](O[C@H]3[C@H](O[C@H]4CC[C@@]5(CO)C(CC[C@]6(C)C5CC=C5C7CC(C)(C)C[C@@H](O)[C@]7(C)CC[C@]56C)C4(C)C)O[C@H](C(=O)O)[C@@H](O)[C@@H]3O)OC[C@@H](O)[C@@H]2O)[C@H](O)[C@H](O)[C@H]1O (some centres not stated),"activity change, negative = viability loss",[1],-1.45% [at 9.23 µM]
same,"activity change, negative = cell killing",[2],-8.5% [at 9.23 µM]
CC(C)CC(=O)OC[C@H]1O[C@@](COC(=O)CC(C)C)(O[C@H]2O[C@H](CO)[C@@H](O)[C@H](O)[C@H]2O)[C@@H](OC(=O)CC(C)C)[C@@H]1OC(=O)CC(C)C,Potency,[1],inactive
same,Potency,[2],inactive
CC1=C(C)C(=O)OC(C(C)(O)C2CCC3C4CC=C5CC(OC6OC(COC7OC(CO)C(O)C(O)C7O)C(O)C(O)C6O)CC(O)C5(C)C4CCC32C)C1 (configuration not stated),Potency,[1],inactive
same,Potency,[2],inactive
COc1cc(/C=C/C(=O)OC2[C@H](O)CC(O)(C(=O)O)C[C@H]2O)ccc1O (some centres not stated),Potency,[1],inactive
same,Potency,[2],inactive
C/C=C(/C)C(=O)O[C@H]1C=C(C)C[C@H](OC(=O)c2ccc(O)cc2)C2[C@](O)(C(C)C)CC[C@@]21C (some centres not stated),Potency,[1],inactive
same,Potency,[2],inactive
CC(=O)O[C@@H]1[C@H](O[C@@H]2OC[C@](O)(CO)[C@H]2O)[C@@H](O[C@@H]2O[C@@H](C)[C@H](O)[C@@H](O)[C@H]2O)[C@H](OC(=O)[C@]23CCC(C)(C)C[C@H]2C2=CCC4[C@@]5(C)C[C@H](O)[C@H](O[C@@H]6O[C@H](C(=O)O)[C@@H](O)[C@H](O)[C@H]6O)[C@@](C)(C(=O)O)C5CC[C@@]4(C)[C@]2(C)CC3)O[C@@H]1C (some centres not stated),"activity change, negative = viability loss",[1],-7.7% [at 9.23 µM]
same,"activity change, negative = cell killing",[2],-8.29% [at 9.23 µM]
N#Cc1ccnc(N2C(=O)CC[C@H]2C(=O)N(c2cncc(F)c2)[C@H](C(=O)NC2CC(F)(F)C2)c2ccccc2Cl)c1,Potency,[1],inactive
same,Potency,[2],inactive
C=C1CC[C@H]2[C@@](C)(CCC[C@@]2(C)C(=O)O)[C@@H]1CCC(C)CCO (some centres not stated),Potency,[1],inactive
same,Potency,[2],inactive
CC1(C)O[C@]23C[C@H]1C[C@H](OC(=O)c1ccoc1)[C@]2(C)[C@@H](OC(=O)c1ccoc1)CCC3(C)O (some centres not stated),Potency,[1],inactive
same,Potency,[2],inactive
C=CCc1ccc(O[C@@H]2O[C@H](CO)[C@@H](O)[C@H](O)[C@H]2O)c(OC)c1,Potency,[1],inactive
same,Potency,[2],inactive
CC(NC(=O)CC(=O)O)c1nc2ccccc2c(=O)[nH]1 (configuration not stated),Potency,[1],inactive
same,Potency,[2],inactive
COC1CC(=O)CCC(C)OC(=O)CC1O (configuration not stated),Potency,[1],inactive
same,Potency,[2],inactive
